HUVEC tox TNFa: cytotoxicity in TNFa-stimulated HUVEC, primary screen, cytotoxicity control for VCAM1 expression modulator project, imaging, Hoechst nuclei count. HUVEC TNFalpha-stimulated, Hoechst cell count. cell count reduction, % at 2 µM. 0.17% of 93,000 active. AID 848, 2007;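 active = cell count reduction exceeding the screen mean by over 5 SD, scaled to untreated wells per plate, cut at about 78% in these data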;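 also: cells counted after 24 h of TNF alpha exposure following the 1 h pretreatment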
E-sel TNF inh: E-selectin induction blockers in HUVEC – imaging, immunofluorescence, high content, primary screen; inhibition, % at 2 µM; 0.71% of 120,000 active; AID 1246, 2008; HUVEC TNFa-induced E-selectin immunofluorescence;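 active = inhibition above the batch mean plus 3 SD, and confirmed as a hit on visual image review, cut at about 43% in these data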;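 also: 0% = TNF-stimulated DMSO wells and 100% = unstimulated control wells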
NFkB transloc pot: enhancers of NFkB p65 translocation in HUVEC – imaging, IL-1B stimulus, high-content imaging, primary screen | 0.3% of 94,000 active | HUVEC IL-1B NFkB p65 nuclear translocation imaging | AID 819, 2007 | activation, % at 2 µM;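 active = activation above 40%, about the mean plus 3 SD, also judged a hit on visual image review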;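 also: percent activation is computed from the nuclear over cytoplasmic p65 intensity ratio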
IL1B NFkB inh: inhibitors of IL-1B driven NFkB p65 nuclear import, primary screen, imaging, HUVEC, IL-1B stimulus, high-content imaging. AID 796, 2007. 0.43% of 94,000 active. inhibition, % at 2 µM. HUVEC IL-1B NFkB p65 nuclear translocation imaging;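 active = inhibition above about 30% together with a positive call from visual inspection of the well image, limit read from the data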;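 also: nuclear over cytoplasmic p65 intensity ratio measured by imaging; 0% = IL-1B stimulated DMSO wells and 100% = unstimulated DMSO wells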
HUVEC tox IL1B: cytotoxicity in IL-1B stimulated HUVEC, primary screen, cytotoxicity control for IL-1B NFkB translocation project, imaging, Hoechst nuclear count, IL-1B stimulus; HUVEC cell count loss; cell count reduction, % at 2 µM; 0.41% of 94,000 active; AID 845, 2007;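 active = cell count reduction more than 3 SD above the screen-wide mean, cut at about 70% in these data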;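 also: normalized per plate to untreated control cells as the no-loss baseline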
VCAM1 TNFa inh: inhibitors of TNFa-induced VCAM1 expression, primary screen, imaging, HUVEC, TNFa stimulus, immunofluorescence. inhibition, % at 2 µM. 0.48% of 95,000 active. HUVEC TNFa-induced VCAM-1 immunofluorescence, high-content imaging;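 active = inhibition above the batch mean plus 3 SD, with images confirmed as a hit by eye, cut at about 37% in these data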;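 also: 0% = TNF-stimulated DMSO wells and 100% = unstimulated control wells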
The depositor's hits bear a star; ? = inconclusive; . = no result shown. Hits are enriched below; roughly 1.6% of the tested compounds scored in any of these assays.

SMILES	HUVEC tox TNFa	E-sel TNF inh	NFkB transloc pot	IL1B NFkB inh	HUVEC tox IL1B	VCAM1 TNFa inh
O=C(NC(=O)c1cccc(OC(F)(F)C(F)F)c1)OC1CCS(=O)(=O)C1 (centres undefined)	.	54*	.	.	.	.
CCCc1c(O)c2ccccc2[nH]c1=O	-10	52*	.	.	.	-2
O=C(OCn1ncc(Br)c(Br)c1=O)c1ccccc1Cl	32	.	-88	65*	44	34
O=C(/C=C/c1ccccc1)NCCSc1ccc(Cl)cc1	-14	-67	6	-6	-18	13
Cc1cc2cc(CNC(=S)Nc3ccc(OC(F)(F)F)cc3)ccc2[nH]1	.	14	.	.	.	.
CC(=O)N1N=C(c2ccco2)CC1c1cccs1 (centres undefined)	9	29	1	-1	3	2
COc1ccc2c3c(cccc13)NN=C2C	61	6	-30	30*	29	14
c1ccc(-n2c(-c3ccncc3)nnc2N2CCOCC2)cc1	-30	60*	-3	3	4	2
CN(CC(=O)NCc1ccncc1)S(=O)(=O)c1ccc(F)cc1	100*	16	29	-29	-34	?
COc1ccc(/C=C/C(=O)Nc2ccc(OC)nc2)cc1	.	-7	.	.	.	.
CC(=O)Oc1cccc(N2C(=O)C3CC=CCC3C2=O)c1 (centres undefined)	-28	13	30	-30	89*	-12
COc1ccccc1N1CCN(C(=O)CN(C)S(=O)(=O)c2ccc3c(c2)c(=O)n(C)c(=O)n3C)CC1	.	-33	.	.	.	.
O=C(/C=C/Nc1ccc(F)cc1F)c1cccs1	.	-26	.	.	.	.
Cc1ccc(-c2nn3c(C)nnc3s2)cc1NC(=O)C(C)C	-14	15	42*	-42	5	13
CCN(CC)S(=O)(=O)c1ccc(Oc2ccccc2)cc1	-15	-23	1	-1	-14	-28
COc1cc(-n2cnnn2)ccc1S(=O)(=O)N1CCOCC1	-22	.	-8	8	-14	-24
O=C1NCCCc2c1oc1cc(Br)c(O)c(Br)c21	.	97*	.	.	.	.
Cc1c(C(=O)Nc2ccccc2)oc2c1C(=O)CC(C)(C)C2	10	20	1	-1	37	-1
C/C=C/Cn1c(N2CCCCCC2)nc2c1c(=O)[nH]c(=O)n2C	3	74*	-12	12	27	-9
CCCCn1c(SCC(=O)Nc2cc(C(F)(F)F)ccc2Cl)nnc1C(CC)N(C)C (centres undefined)	.	-9	.	.	.	.
O=C(Nc1ccc(Cl)c(Cl)c1)N1N=CCC1c1ccccc1 (centres undefined)	.	-11	.	.	.	.
CC(OC(=O)c1ccc([N+](=O)[O-])s1)C(=O)Nc1ncc(Cl)cc1Cl (centres undefined)	.	5	.	.	.	.
CCOC(=O)c1[nH]c(C)c(C(=O)Nc2cc(OC)ccc2OC)c1C	43	26	-30	30*	80*	40
O=[N+]([O-])c1cccc(-c2noc(COc3ccccc3)n2)c1	.	12	.	.	.	.
N#CC(C#N)=C1C=CC=CN1/C(=C\c1ccco1)C(=O)c1ccc(-c2ccccc2)cc1	.	93*	.	.	.	.
SMILES	HUVEC tox TNFa	E-sel TNF inh	NFkB transloc pot	IL1B NFkB inh	HUVEC tox IL1B	VCAM1 TNFa inh
CCC(C)(C)NC(=O)Cc1ccc(OC)c(OC)c1	3	23	9	-9	18	18
CCCCn1nnnc1NCc1cccc(OC)c1OC	-13	16	114*	-114	-7	6
O=C(/C(=C/c1ccc(Cl)cc1)c1nc2ccccc2[nH]1)c1cccs1	-6	-14	-12	12	1	52*
CCOc1cc(C2C(C(=O)c3ccc(C)o3)=C(O)C(=O)N2CCc2ccccc2)ccc1O (centres undefined)	-3	-10	-47	47*	-27	-2
O=C(NCc1ccccc1Cl)C(=O)NCC1OCCN1S(=O)(=O)c1cccs1 (centres undefined)	.	18	.	.	.	.
CN(C)CCNC(=O)/C=C/c1cn(-c2ccccc2)nc1-c1cc2ccccc2oc1=O	.	0	.	.	.	.
CN(C)S(=O)(=O)c1ccc2c(c1)c(=O)c(C(=O)N1CCOCC1)cn2C	-42	.	-66	66*	-76	11
CC(C)C(=O)Nc1ccc(NC(=O)c2ccccc2Cl)nc1	83*	22	-10	10	-10	31
O=C1CC(c2ccccc2)CC2=C1C(c1ccccn1)Nc1ccccc1N2 (centres undefined)	1	-7	2	-2	-6	13
CN1CCN(C(=O)c2cn(C)c3ccc(S(=O)(=O)N(C)C4CCCCC4)cc3c2=O)CC1	-11	.	-6	6	-31	-1
N#C/C(=C\c1ccco1)C(=O)Nn1cnnc1	.	8	.	.	.	.
Cc1ccc(S(=O)(=O)N(Cc2ccc(Cl)cc2)c2ccccc2C(=O)NCc2ccco2)cc1	.	-2	.	.	.	.
Cc1cc(C)n(-c2nc3ccccc3nc2N2CCCC2)n1	0	-8	6	-6	80*	4
CCOC(=O)Cc1ncccc1C(=O)Nc1ccc(Oc2ccccc2)cc1	.	-5	.	.	.	.
COc1ccc(N2C(C)=CS/C2=C(/C#N)c2nnc(N3CCOCC3)n2-c2ccccc2)cc1	-29	.	46*	-46	-9	-14
O=C(CN1C(=O)S/C(=C/c2cc(Br)cs2)C1=O)N1CCOCC1	.	-6	.	.	.	.
Cc1c(C(=O)NC(C)c2ccncc2)oc2ccccc12 (centres undefined)	-10	100*	6	-6	-2	0
Cc1cc(C)c(S(=O)(=O)N(CC(=O)N2CCOCC2)C2CCCCC2)c(C)c1	-9	13	-7	7	75*	21
O=C(Nc1ccccc1)N1CCN(c2ncccn2)CC1	-9	6	-10	10	-9	5
CC(C)C(=O)c1cc2c(cc1NC(=O)c1cccs1)OCCO2	12	1	-32	32*	-8	-2
Cc1cccc(OCc2nnc(N)s2)c1C	-17	71*	-4	4	19	-8
Cc1cc(C)c(NC(=S)N(CCc2ccncc2)C(C)C)c(C)c1	.	-4	.	.	.	.
CCOC(=O)c1[nH]c(C)c(C(=O)c2ccc(C)cc2)c1C	33	-16	30	-30	3	48*
COc1ccc(-c2noc(CCC(N)=O)n2)cc1OC	12	80*	8	-8	-8	-13
Cc1noc(C)c1C(=O)OCC(=O)NCCC1=CCCCC1	-7	-4	114*	-114	-2	-2
Cc1ccc(NCc2nc3ccccc3n2CCOc2ccccc2)cc1	.	15	.	.	.	.
C=CCOc1c(Br)cc(CNc2ccc(NC(=O)C(C)C)c(OC)c2)cc1OCC	.	1	.	.	.	.

Source: PubChem BioAssay
